# Compounds with a hit are over-represented: about 11% of the library has one in this group of screens.
# PNC inhibitor: blocks assembly of the perinucleolar compartment | hit rate 3.1% among 140,000 | activity change (PNC), negative = inhibition, % at 10 µM | PC3M PTB-GFP, PNC prevalence imaging, 16 h; hits give low values;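 active = readout at or below -70, meaning at least 70% loss of cells showing the perinucleolar compartment, a nuclear body marking cancer cells; inconclusive = readout between -30 and a set limit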;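 note: plate controls were DMSO wells for no effect and camptothecin positive control wells for full effect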
#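 PC3M cells stably expressing PTB-GFP, 750–1000 cells/well, treated 16 h at 37 °C with compound (23 nl of library stock), in duplicate. After paraformaldehyde fixation and Hoechst stain, imaged at 20x; PNC prevalence scored by image analysis.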
# HTT cytoprotect: cytoprotection in Huntington HTT-Q103 PC12 cell model. Potency, µM (doses to about 56.4 µM), for the others: cytoprotection (ATP increase), usual class: activators. hit rate 0.14% among 230,000. PC12 HTT-Q103 induced, cytoprotection, ATP luminescence, 40 h. AID 1471; note: potency is the fitted concentration of half-maximal effect; % of control where 0% means no effect; nearly all actives have a fitted effect of over 45% in size
#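 ATP quantification (ATPlite) reports survival of PC12 cells in which tebufenozide, 100 nM final, switches on Htt exon 1 with 103 glutamines linked to GFP; compounds are titrated.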
# CBFb-RUNX1 inh: inhibitors of human CBF-beta and RUNX1 interaction; Q01196+Q13951; AlphaScreen CBFb-His/RUNX1-biotin binding, biochemical; Potency, µM (titrated, usually from 59.8 µM), without a hit: top-dose activity, negative = inhibition, hits mostly inhibitors; 230,000 tested, under 10 active; note: % of control where 0% means no effect
# Target sequence (Q01196 whole entry, looked up): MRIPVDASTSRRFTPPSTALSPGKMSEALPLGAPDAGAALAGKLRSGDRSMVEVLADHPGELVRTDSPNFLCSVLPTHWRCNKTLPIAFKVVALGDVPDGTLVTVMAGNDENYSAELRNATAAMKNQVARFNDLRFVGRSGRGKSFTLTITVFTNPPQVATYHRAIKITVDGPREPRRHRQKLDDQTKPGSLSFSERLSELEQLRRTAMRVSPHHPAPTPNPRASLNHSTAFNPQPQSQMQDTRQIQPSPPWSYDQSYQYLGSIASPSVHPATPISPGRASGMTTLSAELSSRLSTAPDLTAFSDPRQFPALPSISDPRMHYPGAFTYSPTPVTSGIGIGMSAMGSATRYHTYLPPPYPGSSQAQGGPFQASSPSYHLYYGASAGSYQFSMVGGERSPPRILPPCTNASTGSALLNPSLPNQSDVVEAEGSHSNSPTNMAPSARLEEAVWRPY
# Target sequence (Q13951 whole entry, looked up): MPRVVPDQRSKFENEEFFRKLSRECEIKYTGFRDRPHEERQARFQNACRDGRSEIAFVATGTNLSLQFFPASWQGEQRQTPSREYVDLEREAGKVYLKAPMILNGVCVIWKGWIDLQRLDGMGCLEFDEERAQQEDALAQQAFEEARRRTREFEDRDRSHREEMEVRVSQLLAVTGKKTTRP
#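 Proteins preincubated together for 20 min at RT before compound addition; 15 min later, nickel and streptavidin beads were added and left 90 min prior to AlphaScreen measurement.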
# HPGD inh: HPGD (human) dehydrogenase inhibition | P15428 | purified HPGD, NADH fluorescence kinetic, PGE2 substrate | Potency, µM, for the others: top-dose activity change, negative = inhibition, actives largely listed as inhibitors | hit rate 4.3% among 150,000 | AID 894; active = well fitted inhibition curve with a large enough effect, not every such curve was filed as active; inconclusive = small, poorly fitted or top-dose-only effect, or another doubt; inactive = no such curve, though single readings can be large or run the other way; note: potency is the fitted concentration of half-maximal effect; % is set by controls: 0 for no effect and ±100 for the full control effect
#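 NADH formation kinetics: reaction with 30 uM PGE2 and 1 mM NAD+ (final), 20 nM enzyme, Tris-HCl pH 8 with Tween 20, after 15 min compound preincubation at room temperature. Fluorescence change, last versus first of five reads.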
# HttQ103 aggreg: mutant huntingtin aggregation inhibition | PC12 HttQ103-GFP aggregates, Acumen cytometry, 40 h | AID 1688 | hit rate 1.1% among 220,000 | Potency, µM (doses to about 46.1 µM), for the others: top-dose activity change, negative = inhibition, actives largely listed as inhibitors; note: potency is the fitted concentration of half-maximal effect; % is set by controls: 0 for no effect and ±100 for the full control effect; nearly all actives have a fitted effect of over 60% in size
#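 Steps: seed 1500 PC12 HTTQ103-GFP cells/well; add tebufenozide, 100 nM final; add compound titration; add ATPLite reagent; quantify GFP aggregates by laser scanning cytometry.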
# ALDH1A1 inh: ALDH1A1 (human) enzyme inhibition; Purified ALDH1A1, NADH fluorescence, propionaldehyde substrate; Potency, µM (titrated, usually from 75.3 µM), without a hit: at the top dose activity, negative = inhibition, actives largely listed as inhibitors; hit rate 7.3% among 220,000; active = well fitted inhibition curve with a large enough effect, not every such curve was filed as active; inconclusive = small, poorly fitted or top-dose-only effect, or another doubt; inactive = no such curve, though single readings can be large or run the other way;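 note: potency is the fitted concentration of half-maximal effect; plate controls were no enzyme wells and a reference inhibitor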
# Numbers without * were called inactive; ? = inconclusive; . = not tested or not shown; [ ] = remark or other dose. Unless noted, calls come from the whole dose curve; as a rule, active = well fitted curve in the direction sought with a large enough effect; inconclusive = small, poorly fitted or top-dose-only effect, or another doubt; inactive = no such curve, though single readings can be large; an effect the other way counts as inactive or inconclusive.
SMILES,PNC inhibitor,HTT cytoprotect,CBFb-RUNX1 inh,HPGD inh,HttQ103 aggreg,ALDH1A1 inh
CC1(C)CC(=O)c2sc(NC(=O)CN3C(=O)CCC3=O)nc2C1,18,-6%,7%,?,?,?
O=C(O)c1cccc(Cl)c1Cl,.,5%,-8%[21.7 µM],-9%,.,4%
CCOC(=O)N1CCC(NC(=O)CSc2cc(=O)n(C)c3ccccc23)CC1,?,-10%,4%,.,5%,2%
Cc1nc(NC(=O)c2ccccc2[N+](=O)[O-])sc1C(=O)N(C)C,15,16%[0.074 µM],5%,22µM*,2%,4%
O=c1nc(/C=C/c2cccn2-c2ccc([N+](=O)[O-])cc2)cc(C(F)(F)F)[nH]1,.,-11%,?,.,-13%,-1%
O=C(CNC(=O)c1ccccc1C(=O)O)c1ccccc1,22,6%,1%,-6%,10%,25µM*
OC[C@@H]1CCC[C@H](n2cnc3c(=S)nc[nH]c32)O1,.,-5%[10 µM],.,-7%,.,8%[13.5 µM]
Cc1ccccc1C1NC(=S)NC2=C1C(=O)CCC2 (centres undefined),.,-20%,6%,.,-10%[9.22 µM],22µM*
COc1ccc(N(C)C(=O)CCS(=O)(=O)c2cccc3nonc23)c(OC)c1,22,6%,-1%,-5%,26%,13µM*
CCN(CC)c1ccc(/C=N/NS(=O)(=O)c2cccc([N+](=O)[O-])c2)cc1,-14,-4%[10 µM],-7%,-24%,1%,3.5µM*
CC(/C=C/c1ccco1)=N\NC(=O)c1cccnc1,-24,4%[10 µM],-2%,-28%,13%,7.9µM*
O=C(CN1C(=O)C(=O)c2ccccc21)NC1CCCCC1,35,?,3%,-6%,4%,0.89µM*
Nc1ncnc(Oc2ccccc2F)c1[N+](=O)[O-],.,4%[10 µM],5%,.,15%,10%
Cc1[nH]n(-c2ncc(-c3ccccc3)s2)c(=O)c1C(c1ccc(Cl)cc1)C(C#N)C#N (centres undefined),12,25%[10 µM],?,25µM*,?,28µM*
O=c1cc(-c2cccc(-c3ccc(C(F)(F)F)cc3)c2)c2cc3c(cc2o1)OCO3,.,-61%,-5%,-12%,.,?
C[C@@H]1CCC2C(C)(C)C3CC21CC[C@@]3(C)O (some centres undefined),.,5%,-23%,-8%,.,-10%
O=C(CCCOc1ccc(Cl)cc1Cl)N1CCc2ccccc2C1,-19,-8%[10 µM],0%,2.5µM*,2%,-2%
COc1ccc(C(c2nnnn2Cc2ccccc2)N2CCN(c3nc4ccccc4s3)CC2)cc1OC (centres undefined),-2,-16%[1.9 µM],2%,-14%,-21%,-7%
O=C(O)Cc1ccc(C(=O)c2cccs2)s1,6,-2%,4%,13µM*,-7%,10µM*
COc1ccc(NC(=O)C2(c3ccc(NC(=O)c4ccc(OC)cc4)cc3)CCCC2)cc1,18,3%[10 µM],-3%,.,21%,?
CC1=C(C(N)=O)C(c2cccs2)NC(=S)N1 (centres undefined),.,-1%[10 µM],1%,.,26%[9.22 µM],?
COCCSc1nc2c(c(=O)[nH]c(=O)n2C)n1Cc1cccc(C)c1,-1,2%,-7%,?,2%,14µM*
C[C@@H]1C=C[C@](Cc2ccccc2)(C(=O)NCCCNc2ncc(C(F)(F)F)cc2Cl)N1C(=O)c1ccccc1,.,-38%,0%,-23%,.,?
CC#CCC1(C(=O)OC)C(=O)NC[C@H]1c1ccccc1 (some centres undefined),.,?,8%,-4%,.,-4%
CCOc1ccc(NC(=O)CC2C(=O)N(c3ccccc3)C(=O)N2Cc2ccco2)cc1 (centres undefined),.,-72%,-2%,.,-3%,?
SMILES,PNC inhibitor,HTT cytoprotect,CBFb-RUNX1 inh,HPGD inh,HttQ103 aggreg,ALDH1A1 inh
O=S(=O)(Nc1nc2ccccc2nc1Nc1ccc2c(c1)OCO2)c1ccc(F)cc1,-84*,26%[10 µM],1%,.,?,-3%
CCOC(=O)C1=C(C)NC(=O)N[C@@H]1c1coc2cc(C)cc(C)c2c1=O,.,-15%[10 µM],.,-1%,.,5%[13.5 µM]
Cc1cc(C)c(NC(=O)/C=C\C(=O)O)c(Cl)c1,2,.,14%,-6%,1%,?
COc1cc(/C=C2/C(=O)NN(c3cccc(C)c3)C2=O)cc([N+](=O)[O-])c1O,.,.,-13%,.,.,?
CCOC(=O)N1CCN(C(=O)c2ccc(CSc3ccc(Cl)cc3)cc2)CC1,.,-21%,-7%,.,10%,-10%
CN1CCc2nc(SCc3ccc(C(C)(C)C)cc3)c(C#N)cc2C1,93,-14%,-5%,28µM*,?,0%
COC(=O)N/N=C/c1cc(N=Nc2ccccc2Cl)ccc1O,.,-37%[10 µM],-14%,.,-16%[9.22 µM],.
CC/C(=N/Nc1ccc(Cl)cc1)c1cnnc(SC)n1,100,2%[0.074 µM],-1%,-11%,-19%,10µM*
CSCCC(NS(=O)(=O)c1ccc(Br)cc1)C(=O)OCC(=O)NC1CC1 (centres undefined),.,.,-3%,.,-7%,?
Oc1ccc(Cl)cc1-c1cc(-c2ccco2)[nH]n1,71,1%,-17%,25µM*,?,?
COc1ccc(C(C)=O)cc1CSc1nnc(Nc2ccccc2)s1,4,.,-7%,25µM*,?,?
Cn1cnnc1SCCC(=O)Nc1ccc(Cl)cc1,-113*,-4%[10 µM],2%,-4%,-2%,13%
CCc1ccc2c(c1)c1nc(C)sc1n2CC,56,-10%[0.074 µM],1%,28µM*,?,32µM*
COCCNC(=O)CSc1nnc(-c2ccccc2)c(-c2ccccc2)n1,.,-35%,-7%,.,8%,22µM*
CCC1CC=CC2C1C(=O)N(Cc1ccccc1)C2c1cccc([N+](=O)[O-])c1 (centres undefined),.,.,-5%,.,.,.
N#CC1=C(SCc2ccccc2)NC2=C(C(=O)CCC2)C1c1ccc2c(c1)OCO2 (centres undefined),36,-29%,-7%,-29%,12%,?
CC(C)=CCC/C(C)=C/CO/N=C1/C[C@@H](O)[C@@H](O)[C@@H]2[C@@H]3C(=O)N(Cc4ccccc4)C(=O)[C@H]3CC[C@H]12,.,-3%[10 µM],-4%[13.1 µM],.,.,2%[13.5 µM]
CCOC(=O)Nc1cc(Br)c2c(c1)OCCO2,15,1%,6%,14µM*,-1%,2%
Cc1cccc(OCC(=O)Nc2ccc(N3CCCC3)cc2)c1C,24,-3%[10 µM],?,0%,-7%,13µM*
Cc1ccc(Cn2nnnc2CN2CCC(O)(c3cccnc3)CC2)cc1,.,23%[10 µM],3%,.,-4%[9.22 µM],?
O=C(O)Cc1ccc(NC(=S)NCc2ccco2)cc1,-10,-22%[10 µM],1%,-12%,-9%,4%
